Efflux pump inh – inhibitors of Candida efflux pumps in yeast, primary screen, S. cerevisiae, Nile Red, multiplex. S. cerevisiae Candida pump triplex. inhibition, % at 10 µM. 330,000 tested, 0.44% active. AID 485275, 2010;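 active = plate passing quality check with inhibition over a set limit, or well fluorescence over plate mean plus 4 SD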;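 also: Nile Red retained in pooled yeast measured as flow cytometry median fluorescence; 0% = buffer negative control and 100% = Enniatin B positive control; higher means more Nile Red kept so more efflux inhibition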
SKN-1 inh – suppressors of acrylamide-induced Pgst-4::GFP reporter in worms, primary screen, SKN-1 inhibitor project, whole organism, uHTS, GFP/RFP fluorescence ratio, strain VP596; C. elegans VP596 Pgst-4::GFP/RFP ratio, 24 h; inhibition, % at 21.8 µM; 360,000 tested, 0.49% active; AID 624304, 2012;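 active = interference check ratio from 0.5 to 1.5 plus GFP to RFP signal ratio inhibition reaching or exceeding a fixed threshold, cut at about 30% in these data, passing the limit was not always enough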
SUMO Mot1 rescue – yeast Mot1-301 growth rescue at high temperature, primary screen, SUMOylation pathway inhibitor project, S. cerevisiae, ATP luminescence, 38.5C; S. cerevisiae Mot1-301 growth rescue; percent above DMSO median, 100 means doubled; 320,000 tested, 1% active; AID 2716, 2010; growth rescue, % at 18.8 µM;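 active = every valid replicate shows activation above 250% relative to neutral control wells; inactive = the rest, any valid replicate at or below 250%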;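 also: OY570 slx delta 5 strain wells were the positive control but not used for scaling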
sPLA2-III inh – human group III sPLA2 inhibitors, primary screen, biochemical, QFRET, BODIPY PC-A2 liposome substrate. Group 3 secretory phospholipase A2 (Homo sapiens), Q9NZ20. QFRET BODIPY PC-A2 liposome hydrolysis, fluorescence. inhibition, % at 12.2 µM. 370,000 tested, 0.56% active. AID 743126, 2013;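 active = inhibition above mean plus 3 SD of compounds lying within the high and low control bounds, cut at about 19% in these data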;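 also: 0% = median of test compound wells and 100% = no enzyme DMSO wells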
Target sequence (Q9NZ20 whole entry, looked up): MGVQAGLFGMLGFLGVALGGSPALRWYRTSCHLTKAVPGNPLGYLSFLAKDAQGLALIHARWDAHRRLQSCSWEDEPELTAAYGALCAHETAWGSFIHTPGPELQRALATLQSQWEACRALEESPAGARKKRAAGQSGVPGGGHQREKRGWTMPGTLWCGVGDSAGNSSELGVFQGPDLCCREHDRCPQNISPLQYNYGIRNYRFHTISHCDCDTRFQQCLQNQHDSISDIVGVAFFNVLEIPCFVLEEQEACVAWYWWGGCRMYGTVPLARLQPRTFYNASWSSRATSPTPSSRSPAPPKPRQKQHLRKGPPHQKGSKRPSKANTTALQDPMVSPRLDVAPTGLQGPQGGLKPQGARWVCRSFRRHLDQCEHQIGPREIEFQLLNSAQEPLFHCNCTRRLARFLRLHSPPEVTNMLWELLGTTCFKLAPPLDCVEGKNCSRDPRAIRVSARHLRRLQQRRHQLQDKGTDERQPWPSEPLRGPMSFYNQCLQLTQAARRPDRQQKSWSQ
sPLA2 confirm – human group III sPLA2 inhibitors, confirmation, biochemical, QFRET, triplicate; inhibition, % at 12.2 µM; 2,000 tested, 34% active; recombinant hGIII-sPLA2, BODIPY PC-A2 QFRET fluorescence; shares compounds with sPLA2-III inh; AID 743280, 2014;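 active = mean inhibition across triplicates above the hit cutoff set in the earlier primary screen, cut at about 19% in these data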;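 also: 0% = enzyme with DMSO and 100% = DMSO wells lacking enzyme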
535nm interf – 535nm fluorescence optical interference, confirmation, artefact control for HGIII-sPLA2 inhibitor project, biochemical, QFRET | BODIPY FL product fluorescence interference | inhibition, % at 12.2 µM | shares compounds with sPLA2-III inh | AID 743282, 2014 | 2,000 tested, 8.5% active;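 active = average inhibition above the solvent-only control mean plus 3 SD, cut at about 6% in these data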;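 also: 0% = DMSO with substrate plus product and 100% = DMSO with substrate alone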
* = called active by the depositor; / = no result shown. Hits are enriched below; roughly 2.2% of the tested compounds scored in any of these assays.

SMILES	Efflux pump inh	SKN-1 inh	SUMO Mot1 rescue	sPLA2-III inh	sPLA2 confirm	535nm interf
CCOC(=O)N1CCN(C(=O)CSc2nc(CC)nc3c2c(=O)n(C)c(=O)n3C)CC1	0	9	-3	21*	-1	-20
COc1ccc2c(c1)OC[C@H]1[C@H]2N2C(=O)c3cc(Cl)ccc3NC(=O)[C@@]2(C)[C@H]1c1ccccc1	0	-9	157	/	/	/
O=c1cc(-c2ccccc2)cc(-c2ccccc2)n1O	0	-3	12	21*	12	-10
COc1ccc(C(=O)N2CCCc3ccccc32)cc1Br	0	4	-1	-2	/	/
Cn1c(CSCc2ccccc2Cl)n[nH]c1=S	0	1	-15	5	/	/
CCc1ccc(C(=O)NCc2ccc(Cl)cc2)cc1	0	1	14	21*	7	-6
CN(C)c1ccc(CC(=O)N2CCCC(c3cc(C(=O)Nc4ccc(C(C)(C)C)cc4)no3)C2)cc1 (configuration not stated)	/	3	/	8	/	/
Cc1ccc(CNC(=O)CCNS(=O)(=O)c2ccc(C)cc2)cc1	0	-1	-19	0	/	/
COc1ccc(NC(=S)N2CCN(c3ccc4c(c3)C3CCN(C(=O)OCc5ccccc5)C4C3)CC2)c(OC)c1 (configuration not stated)	/	11	/	25*	5	-22
CCOc1ccc(/C=C/C(=O)N(CC)CC(=O)Nc2ccc3c(c2)OCCO3)cc1OCC	0	14	1	-2	/	/
N#Cc1c(-c2ccccc2)cc(C2CC2)nc1SCC(=O)c1cccs1	/	-3	/	-7	/	/
CC(C)(C)c1ccc(Oc2ccc(NC(=O)c3ccco3)cn2)cc1	0	3	378	-1	/	/
CC(C)c1ccc(NC(=O)Cn2nnc(C(=O)NCc3ccco3)c2N)cc1	0	4	6	-9	/	/
COc1ccc(/C=C(\C#N)c2nc3ccc(C)cc3[nH]2)cc1Oc1ccc(C(F)(F)F)cc1[N+](=O)[O-]	0	-4	-36	20*	-5	-13
CN(C)c1ccc(/C=N\Nc2nc(-c3ccccc3)cc(=O)[nH]2)cc1	-1	-5	12	20*	7	2
O=C1CN(c2nc(-c3ccccc3)c3cc(Cl)ccc3n2)c2ccccc2N1	0	5	-17	21*	-8	-3
CCC(CC)C(=O)Nc1cccc(C(=O)Nc2nccs2)c1	0	12	1	-3	/	/
CC(C)N1CCC(N2CCN(C/C=C/c3ccc(F)cc3)CC2CCO)CC1 (configuration not stated)	0	8	5	20*	1	-9
CC#CC(=O)N1CCC(C(=O)Nc2ccc(Oc3ccccc3)nc2)CC1	0	-1	-7	-10	/	/
O=C(NNC(=S)Nc1ccc(Br)cc1)c1ccccc1Br	0	-4	-17	35*	26*	8.2*
COC(=O)C(NC(C)=O)(Nc1ccc(C)cn1)C(F)(F)F (configuration not stated)	0	6	-25	20*	4	-6
C[C@@H]1O[C@@H]1P(=O)(O)O	0	-24	91	-6	/	/
Cc1ccc(C2CC2C(=O)NNC(=S)Nc2ccc(Cl)cc2)cc1 (configuration not stated)	0	-10	1	21*	9	12*
CC(C)(C)NC(=O)CN(Cc1cccs1)C(=O)CCN1CCc2ccccc21	1	4	-3	4	/	/
COc1cnc(-c2ccccn2)nc1Oc1cccc(C(F)(F)F)c1	0	12	-16	21*	8	-16
Nc1nc(N)c2cc(CNc3ccc(Cl)c(Cl)c3)ccc2n1	/	22	/	23*	11	-14
CSc1nc(-c2ccccc2)nc(N2CCCC2)c1C(C)=O	0	-1	-3	1	/	/
CC/C(=N\NC(=O)c1nnn(-c2nonc2N)c1-c1ccc2c(c1)OCO2)c1ccccc1	0	15	-2	-19	/	/
COc1cccc(C(=O)NNC(=O)c2ccc3ccccc3c2O)c1	0	-4	42	25*	14	0

Screening results deposited in PubChem BioAssay by several laboratories.
